Inconclusive results are not listed. Values without a mark were called inactive. Calls of active or inactive are those of the source. Calls follow the shape of the dose curve; as a rule, active = well fitted inhibition curve with a large enough effect; inconclusive = small, poorly fitted or top-dose-only effect; inactive = flat fitted curve, though single readings scatter.
Experiments:
CRL-7250 = normal cell line; assay: Cytotoxic Profiling of Annotated Libraries Using Quantitative High-Throughput Screening (AID 1296008); details: Five cell lines viability, CellTiter-Glo ATP luminescence, 48-72 h; max response: hits give low values; also: potency is read from the fitted curve at half-maximal effect; as to max response: % is scaled to controls: 0 for no effect and ±100 for the full control effect
How it was run: (§1)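 Compounds were pin-transferred onto cells and incubated 48 or 72 hr at 37 degree Celsius, 95% humidity. CellTiter-Glo was added, plates sat 10 min at room temperature, then ATP-coupled luminescence was imaged as the viability read-out.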

HEK293 = assay: as above; details: Five cell lines viability, CellTiter-Glo ATP luminescence, 48-72 h; max response: hits give low values
How it was run: as §1

HaCat [1] = assay: as above; details: Five cell lines viability, CellTiter-Glo ATP luminescence, 48-72 h; max response: hits give low values
How it was run: as §1

NIH3T3 = assay: as above; details: Five cell lines viability, CellTiter-Glo ATP luminescence, 48-72 h; max response: hits give low values
How it was run: as §1

HACAT [2] = assay: qHTS assay to identify novel small-molecules to repurpose for Merkel cell carcinoma treatment (AID 1296009); details: MCC and control cell lines, CellTiter-Glo viability, 72 h; at 44.8 µM (top of the series) unless noted
How it was run: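 Viability readout: ATP luminescence (CellTiter-Glo) after 72 hr drug exposure at 37 degree celsius. Dose-response format was 8 points for NPC and 11 points for MIPE; data normalized to in-plate controls.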
Also: nearly all actives have a fitted effect of over 60% in size.

For C/C1=C/CCC2=CC(OC2=O)C(C)(C)/C=C/C1=O (configuration not stated), the Potency (CRL-7250) was 2310 nM (active), the Potency (HEK293) was 1300 nM (active) and the Potency (HaCat [1]) was 2590 nM (active). For the same molecule, the Potency (NIH3T3) was 4110 nM (active).

For COc1cc(N2CCC(N3CCN(C)CC3)CC2)ccc1Nc1ncc(Cl)c(Nc2ccccc2P(C)(C)=O)n1, the Potency (CRL-7250) was 2060 nM (active), the Potency (HEK293) was 5800 nM (active) and the Potency (HaCat [1]) was 1840 nM (active). The Potency (NIH3T3) was 1640 nM (active).

For C=CC(=O)Nc1ccc(CN2C(=O)N(c3cc(OC)cc(OC)c3)Cc3cnc(Nc4ccc(N5CCN(C)CC5)cc4)nc32)cc1, the Potency (CRL-7250) was 411 nM (active), the Potency (HEK293) was 11600 nM (active) and the Potency (HaCat [1]) was 5170 nM (active). The Potency (NIH3T3) was 8200 nM (active).

Cc1nc(-c2cn3c(n2)-c2ccc(-c4cnn(C(C)(C)C(N)=O)c4)cc2OCC3)n(C(C)C)n1 was tested, and the max response (CRL-7250) was 4.52%, the Potency (HEK293) was 6510 nM (active) and the Potency (HaCat [1]) was 2910 nM (active). The Potency (NIH3T3) was 5170 nM (active).

Cc1csc2c(N[C@@H](C)CN3CCN(S(=O)(=O)c4ccc(Cl)c(Cl)c4)CC3)ncnc12 was tested, and the Potency (CRL-7250) was 259 nM (active), the Potency (HEK293) was 366 nM (active) and the Potency (HaCat [1]) was 2910 nM (active).

CC(C)n1cnc2c(-c3cnc(N)nc3)nc(N3CCOCC3)nc21 was tested, and the Potency (CRL-7250) was 709 nM (active), the Potency (HEK293) was 1780 nM (active) and the Potency (HaCat [1]) was 632 nM (active).

In the case of CC#CC(=O)Nc1ccc2ncnc(Nc3cccc(Br)c3)c2c1, the Potency (CRL-7250) is reported as 6510 nM (active), the Potency (HEK293) is reported as 3660 nM (active) and the Potency (HaCat [1]) is reported as 32.6 nM (active).

In the case of COc1cc(N2CCC(O)CC2)ccc1Nc1nc(Nc2ccccc2S(=O)(=O)C(C)C)c2[nH]cnc2n1, the max response (CRL-7250) is reported as -7.74%, the Potency (HEK293) is reported as 5800 nM (active) and the Potency (HaCat [1]) is reported as 18400 nM (active). The Potency (NIH3T3) was 7310 nM (active).

With Cc1nc2ccc(CN(C)c3ccc(C(=O)NC(CCC(=O)O)C(=O)O)s3)cc2c(=O)[nH]1 (configuration not stated) the outcome (CRL-7250) was “inactive”, the Potency (HEK293) was 41.1 nM (active) and the Potency (HaCat [1]) was 10.3 nM (active). For the same molecule, the Potency (NIH3T3) was 65.1 nM (active).

C=C1C(=O)O[C@@H]2C3C(=C(C)[C@@H](O)[C@@H](OC(=O)/C(=C/C)COC(C)=O)[C@@H]12)C(=O)[C@H]1O[C@@]31C (some centres not stated) was tested, and the Potency (CRL-7250) was 6320 nM (active), the Potency (HEK293) was 1000 nM (active) and the Potency (HaCat [1]) was 3170 nM (active). For the same molecule, the Potency (NIH3T3) was 2240 nM (active).

With CN1C(=O)c2sccc2N(C)c2nc(Nc3ccc(S(N)(=O)=O)cc3)ncc21 the Potency (CRL-7250) was 7410 nM (active), the Potency (HEK293) was 11700 nM (active) and the Potency (HaCat [1]) was 18600 nM (active). The Potency (NIH3T3) was 16600 nM (active).

With CN1CCN(Cc2ccc(NC(=O)Cc3ccc(Oc4cc(NC(=O)C5CC5)ncn4)cc3)cc2C(F)(F)F)CC1 the Potency (CRL-7250) was 5800 nM (active), the max response (HEK293) was -105% and the max response (HaCat [1]) was -122%.

CC(C)(C)c1ccc(C(=O)Nc2cc(Cl)c(Br)cc2C(=O)O)cc1 was tested, and the max response (CRL-7250) was -0.778%, the Potency (HEK293) was 23100 nM (active) and the max response (HaCat [1]) was -1.9%. It also gave a max response (NIH3T3) of -19.1%.

In the case of COC(C)(C)CCn1nc(Nc2c(C)cccc2C)c2cnc(Nc3ccc(OCCN4CCCC4)c(F)c3)nc21, the Potency (CRL-7250) is reported as 1160 nM (active), the Potency (HEK293) is reported as 7310 nM (active) and the Potency (HaCat [1]) is reported as 1300 nM (active). For the same molecule, the Potency (NIH3T3) was 411 nM (active).

In the case of FC(F)(F)c1ccc(/C=C/c2nc(COc3ccc(CCCCn4ccnn4)cc3)co2)cc1, the Potency (CRL-7250) is reported as 65.1 nM (active), the Potency (HEK293) is reported as 29.1 nM (active) and the max response (HaCat [1]) is reported as -23.7%. It also gave a max response (NIH3T3) of -18.7%.

For CN1CCC(NC(=O)c2cc(-c3c(O)cc(O)cc3Oc3ccc([N+](=O)[O-])cc3)on2)CC1, the Potency (CRL-7250) was 366 nM (active), the Potency (HEK293) was 206 nM (active) and the Potency (HaCat [1]) was 1460 nM (active). For the same molecule, the Potency (NIH3T3) was 5800 nM (active).

In the case of CC1(C(=O)Nc2ccc(F)nc2)CCCN1c1nc(Nc2cc(C3CC3)[nH]n2)c2cccn2n1 (configuration not stated), the Potency (CRL-7250) is reported as 8200 nM (active), the Potency (HEK293) is reported as 5170 nM (active) and the Potency (HaCat [1]) is reported as 2060 nM (active). For the same molecule, the Potency (NIH3T3) was 4610 nM (active).

For N#Cc1cc(-c2ccnc(Nc3ccc(N4CCOCC4)cc3)n2)ccc1OC1CCOCC1, the Potency (CRL-7250) was 4110 nM (active), the Potency (HEK293) was 7310 nM (active) and the outcome (HaCat [1]) was “inactive”. The Potency (NIH3T3) was 11600 nM (active) and the outcome (HACAT [2]) was “inactive”.

For Cc1cc(-c2nc(-c3ccc(OC(F)(F)F)cc3)no2)nn1Cc1ccnc(N2CCN(C3CC3)CC2)c1, the Potency (CRL-7250) was 25.9 nM (active), the Potency (HEK293) was 6.5 nM (active) and the max response (HaCat [1]) was 4.17%. It also gave a max response (NIH3T3) of -14.2%.

With CC(=O)O[C@@H]1C[C@@]23C[C@@]24CC[C@H](O[C@@H]2OC[C@H](O)[C@H](O)[C@H]2O)C(C)(C)[C@@H]4CC[C@H]3[C@]2(C)[C@@H](O)C34O[C@H](C[C@@H](C)[C@@H]3[C@@]12C)[C@@H](C(C)(C)O)O4 the max response (CRL-7250) was 4.08%, the max response (HEK293) was -6.78% and the outcome (HaCat [1]) was “inactive”. For the same molecule, the max response (NIH3T3) was 2.71% and the outcome (HACAT [2]) was “inactive”.

In the case of CC[C@H]1CN(c2nc(N)c(C(N)=O)nc2Cl)CCN1C1CCN(Cc2ccc(Cl)cc2)CC1, the max response (CRL-7250) is reported as 4.79%, the max response (HEK293) is reported as -6.38% and the outcome (HaCat [1]) is reported as “inactive”. The max response (NIH3T3) was 0.303% and the outcome (HACAT [2]) was “inactive”.

With COC(=O)c1cc2c(C(F)(F)F)cc(-c3ccccc3)cc2n1O the max response (CRL-7250) was -4.54%, the max response (HEK293) was 0.379% and the outcome (HaCat [1]) was “inactive”. The outcome (NIH3T3) was “inactive” and the outcome (HACAT [2]) was “inactive”.

CCNC(=O)c1noc(-c2cc(Cl)c(O)cc2O)c1-c1ccc(OC)cc1 was tested, and the Potency (CRL-7250) was 461 nM (active), the Potency (HEK293) was 206 nM (active) and the Potency (HaCat [1]) was 259 nM (active). For the same molecule, the Potency (NIH3T3) was 920 nM (active).
